Active and inactive are the calls of the source.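 Rule for the calls: active = max inhibition of at least 60%; inconclusive = max inhibition above 30% but below 60%; inactive = max inhibition of 30% or less.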
Target: Follicle-stimulating hormone receptor (Homo sapiens) (UniProt P23945)
Test: qHTS for antagonists of the Thyroid Stimulation Hormone Receptor: Hit Validation with Follickle Stimulating Hormone Receptor (FSHR)
Conditions: FSHR-expressing cells, cAMP HTRF, antagonist counterscreen; stronger effect = higher value
Description: The thyroid-stimulating hormone receptor (TSHR) is a member of the 7 trans-membrane-spanning receptor (7TMR) family of cell surface receptors. TSHR-mediated hyperthyroidism is important in thyroid pathology. The development of small molecule antagonists of TSHR may lead to therapeutic approaches for TSHR-mediated hyperthyroidism caused by constitutively activating mutations or stimulating auto-antibodies associated with Graves' disease. Graves' disease is the leading cause of hyperthyroidism and is caused by autoantibodies that stimulate TSHR (TsAbs) causing thyroid growth and unregulated overproduction of thyroid hormones and existing treatments have liabilities (agranulocytosis). In addition, TSHRs are known to be expressed in multiple extrathyroidal tissues including bone, brain, kidney, testis, fat and cells of the immune system but the role of the TSHR in these tissues is not clear. Therefore, TSHR antagonists/inverse agonists could be used as probes of extrathyroidal TSHR function. Finally, TSHR inverse agonists, which are a subclass of antagonists that inhibit agonist-independent (or basal or constitutive) TSHR signaling, could be used to inhibit TSH-independent signaling in patients with recurrent or metastatic thyroid cancer who are receiving thyroid hormone to suppress TSH. […]

Sequence of Follicle-stimulating hormone receptor (Homo sapiens) (P23945 whole entry, looked up): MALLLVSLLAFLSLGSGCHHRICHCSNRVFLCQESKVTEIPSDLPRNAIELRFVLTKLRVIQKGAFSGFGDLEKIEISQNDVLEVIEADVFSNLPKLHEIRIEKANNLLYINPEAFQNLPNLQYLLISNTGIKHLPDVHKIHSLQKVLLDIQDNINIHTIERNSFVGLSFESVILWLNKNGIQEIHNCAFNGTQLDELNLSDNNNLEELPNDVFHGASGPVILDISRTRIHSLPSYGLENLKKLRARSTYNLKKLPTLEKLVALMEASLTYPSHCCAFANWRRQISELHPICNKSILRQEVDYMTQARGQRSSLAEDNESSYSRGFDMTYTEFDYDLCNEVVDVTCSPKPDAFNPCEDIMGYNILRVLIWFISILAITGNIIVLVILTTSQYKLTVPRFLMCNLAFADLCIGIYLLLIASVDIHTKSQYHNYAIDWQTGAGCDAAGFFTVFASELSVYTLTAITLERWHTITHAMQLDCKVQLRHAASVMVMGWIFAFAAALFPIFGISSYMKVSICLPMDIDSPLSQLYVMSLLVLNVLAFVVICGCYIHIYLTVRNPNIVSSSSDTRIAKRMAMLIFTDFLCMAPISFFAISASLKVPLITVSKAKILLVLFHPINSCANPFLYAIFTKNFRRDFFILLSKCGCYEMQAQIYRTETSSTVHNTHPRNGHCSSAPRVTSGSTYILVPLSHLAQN

With `COC(=O)C1=C(c2ccc(-c3ccccc3)c(F)c2)C[C@@H]2CC[C@H]1N2C(=O)NCCOc1ccccc1` the max inhibition was 79.5% (active).

From PubChem BioAssay AID602448 (National Center for Advancing Translational Sciences (NCATS), 2012)
